Most compounds without a hit are left out; they make up all but 2.4% or so of the library.
GLP1R inv ag = acts as inverse agonist at human GLP-1 receptor. P43220. HEK293 GLP-1R CRE-luciferase, luminescence, 24 h; GLP-1R form is constitutively active. Potency, µM (top dose mostly 38.3 µM), actives largely listed as inhibitors. actives 1.6% (n = 410,000). AID 624417; also: nearly all actives have a fitted effect of over 55% in size
Target sequence (P43220 whole entry, looked up): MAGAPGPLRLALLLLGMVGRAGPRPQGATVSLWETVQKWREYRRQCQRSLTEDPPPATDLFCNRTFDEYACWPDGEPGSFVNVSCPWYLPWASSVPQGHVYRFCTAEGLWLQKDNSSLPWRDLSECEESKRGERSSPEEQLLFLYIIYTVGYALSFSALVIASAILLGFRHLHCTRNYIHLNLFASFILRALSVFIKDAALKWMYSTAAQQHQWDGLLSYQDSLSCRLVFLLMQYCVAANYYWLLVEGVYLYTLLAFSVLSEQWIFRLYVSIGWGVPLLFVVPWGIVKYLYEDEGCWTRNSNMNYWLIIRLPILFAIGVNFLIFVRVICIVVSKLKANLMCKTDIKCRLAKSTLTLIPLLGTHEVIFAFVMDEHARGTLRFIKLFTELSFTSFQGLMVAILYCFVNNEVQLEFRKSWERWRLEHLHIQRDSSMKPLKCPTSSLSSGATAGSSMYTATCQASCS
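Cells are plated, allowed 12 hours at 37 deg C, then treated with compounds for 24 hr before luciferase detection reagent is added and luminescence is read after 12 min at room temperature. The HEK293 line carries constitutively active GLP-1R with a cAMP-responsive reporter.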
PTHR1 agonist = activates the human parathyroid hormone receptor PTHR1. actives 0.075% (n = 410,000). Q03431. HEK293 GP2 PTHR1 cells, GloSensor cAMP luminescence, 1 h. AID 743266. Potency, µM (doses to about 115 µM), actives largely listed as activators; also: nearly all actives have a fitted effect of over 55% in size
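HEK-293-derived GP2 cells expressing PTHR1 and a GloSensor cAMP reporter, 3,000/well, plated overnight, given luciferin plus IBMX (each 0.5 mM as added) for 1 h at 37 °C, then compound for 1 h at 37 °C. Luminescence was read after 15 min at room temperature.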
TRHR enhancer = TRH receptor (human) allosteric enhancement | P34981 | TRHR cells, fluo-8 calcium fluorescence, EC20 TRH enhancement | enhancement, % at 2 µM | actives 0.66% (n = 360,000); in the data active = enhancement above about 30%
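Enhancer read-out: after compound pinning and an initial kinetic agonist-mode read, an EC20 of TRH (10 nM final) was injected and fluo-8 calcium signal (Ex 480/Em 530) followed at 1 s/cycle for 100 cycles in TRHR-expressing cells.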
TRHR ag = TRH receptor (human) agonism. actives 0.18% (n = 360,000). AID 493084. TRHR cells, calcium flux fluo-8, FDSS agonist mode. activation, % at 2 µM; in the data active = activation above about 30%
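Fluo-8-loaded TRHR cells; 10 s baseline, compound added, kinetic Ca2+ fluorescence read 1/s, agonist mode.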
GLP-1R agonist = activates the human GLP-1 receptor; P43220; HEK293 GLP-1R CRE-luciferase, luminescence, 4-6 h; cells express a hypersensitive GLP-1R form; Potency, µM (highest dose often 45.6 µM), actives largely listed as activators; actives 0.007% (n = 380,000); AID 624172
GLP1R cytotox = cytotoxicity in counter-screen for GLP-1R inverse agonists | HEK293 cAMP-luciferase reporter cells, luminescence, 24 h | Potency, µM (highest dose often 38.3 µM), actives largely listed as inhibitors | actives 0.13% (n = 410,000);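 also: loss of luciferase light is scored as toxicity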
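Luminescence readout: signal drop marks cytotoxicity. Plated cells grew 12 h at 37 °C, 5% CO2, received 23 nL compound for 24 h, then got luciferase reagent, read after 12 min at RT.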
Numbers stand for hits. Unless noted, calls follow the shape of the dose curve; as a rule, active = well fitted curve in the direction sought with a large enough effect; inconclusive = small, poorly fitted or top-dose-only effect, or another doubt; inactive = no such curve, though single readings can be large; an effect the other way counts as inactive or inconclusive.

How did Cc1cc(C)n2nc(N)c(N=Nc3ccccc3)c2n1 do in these assays?
GLP1R inv ag: inactive; PTHR1 agonist: inactive; TRHR enhancer: inactive; TRHR ag: inactive; GLP-1R agonist: inactive; GLP1R cytotox: 10µM

How did CC1(C(=O)NS(=O)(=O)C2CC2)CCN(C(=O)c2c(F)cccc2F)C1 (configuration not stated) do in these assays?
GLP1R inv ag: inactive; PTHR1 agonist: inactive; GLP-1R agonist: inactive; GLP1R cytotox: inactive

What do the screens show for `CCCOc1ccc(-c2nc(N3CCN(CC)CC3)c3ccccc3n2)cc1`?
GLP1R inv ag: 7.9µM; PTHR1 agonist: inactive; TRHR enhancer: inactive; TRHR ag: inactive; GLP-1R agonist: inactive; GLP1R cytotox: inactive

How did Cc1ccc(Sc2c(C)nn(C(=O)c3ccc(Br)cc3)c2C)cc1 do in these assays?
GLP1R inv ag: inactive; PTHR1 agonist: inactive; TRHR enhancer: inactive; TRHR ag: inactive; GLP1R cytotox: inactive

Results for COC(=O)c1cccc(NC(=O)c2nn(C)c(=O)c3ccccc23)c1 ?
GLP1R inv ag: inactive; PTHR1 agonist: inactive; TRHR enhancer: 40; TRHR ag: inactive; GLP-1R agonist: inactive; GLP1R cytotox: inactive

Results for C/C(=N\NC(=O)c1cc(C)nc2ccccc12)c1ccccn1 ?
GLP1R inv ag: inconclusive; PTHR1 agonist: inactive; TRHR enhancer: inactive; TRHR ag: inactive; GLP-1R agonist: inactive; GLP1R cytotox: 3.2µM

What do the screens show for `CSC[C@H]1CN(CCc2ccccc2)C(=O)[C@@H]1CC(=O)Nc1ccc(Br)cc1`?
GLP1R inv ag: 10µM; PTHR1 agonist: inactive; GLP-1R agonist: inactive; GLP1R cytotox: inactive

How did CCOC(=O)c1c(C(=O)OCC)c(C)n(Cc2cc(OC)c(OC)c(OC)c2)c1C do in these assays?
GLP1R inv ag: inactive; PTHR1 agonist: inactive; TRHR enhancer: inactive; TRHR ag: inactive; GLP-1R agonist: inactive; GLP1R cytotox: inactive

Results for Cc1ccc(N2C(=O)CC(N(CCc3ccccc3)C(=S)Nc3ccc(N(C)C)cc3)C2=O)cc1 (configuration not stated) ?
GLP1R inv ag: 4µM; PTHR1 agonist: inactive; TRHR enhancer: inactive; TRHR ag: inactive; GLP-1R agonist: inactive; GLP1R cytotox: inactive

Results for O=C(CSc1cc(Cl)ccc1Cl)NC1CC1 ?
GLP1R inv ag: inactive; PTHR1 agonist: inactive; TRHR enhancer: inactive; TRHR ag: inactive; GLP-1R agonist: inactive; GLP1R cytotox: inactive

What do the screens show for `CSc1cccc(NS(=O)(=O)c2ccc(-c3coc(C)n3)cc2)c1`?
GLP1R inv ag: 8.9µM; PTHR1 agonist: inactive; TRHR enhancer: inactive; TRHR ag: inactive; GLP-1R agonist: inactive; GLP1R cytotox: inactive

How did CCc1ccc(NC(=O)CSc2nc(O)cc(=O)n2C2CCCC2)cc1 do in these assays?
GLP1R inv ag: inactive; PTHR1 agonist: inactive; TRHR enhancer: inactive; TRHR ag: inactive; GLP-1R agonist: inactive; GLP1R cytotox: inactive

What do the screens show for `C[C@]12C(=O)N(c3ccc(C(F)(F)F)cc3)C(=O)N1[C@H]1c3ccccc3OC[C@@H]1[C@H]2c1ccccc1`?
GLP1R inv ag: inconclusive; PTHR1 agonist: inactive; GLP-1R agonist: inactive; GLP1R cytotox: inactive

How did Cc1nnc(SCC(=O)c2c(N)n(C3CC3)c(=O)[nH]c2=O)n1C do in these assays?
GLP1R inv ag: inactive; PTHR1 agonist: inactive; GLP-1R agonist: inactive; GLP1R cytotox: inactive

What do the screens show for `Cc1c(C)n(Cc2ccccc2)c2ccc(C(=O)NCCN3CCOCC3)cc12`?
GLP1R inv ag: inconclusive; PTHR1 agonist: inactive; TRHR enhancer: inactive; TRHR ag: inactive; GLP-1R agonist: inactive; GLP1R cytotox: inactive

What do the screens show for `CC1=Nc2cc(C(=O)NC3CCCC3)ccc2Sc2ccc(Cl)cc21`?
GLP1R inv ag: 1.58µM; PTHR1 agonist: inactive; TRHR enhancer: inactive; TRHR ag: inactive; GLP1R cytotox: inconclusive

What do the screens show for `Cc1[nH]n(-c2ccccc2)c(=O)c1C=NC1CCCCCC1`?
GLP1R inv ag: inconclusive; PTHR1 agonist: inactive; TRHR enhancer: inactive; TRHR ag: inactive; GLP-1R agonist: inactive; GLP1R cytotox: inactive

What do the screens show for `COc1ccc(-c2csc3ncnc(NCCCO)c23)cc1`?
GLP1R inv ag: inactive; PTHR1 agonist: inactive; TRHR enhancer: inactive; TRHR ag: inactive; GLP-1R agonist: inactive; GLP1R cytotox: inactive

What do the screens show for `COC(=O)c1ccc(C(=O)OC)c(NC2=NS(=O)(=O)c3ccccc32)c1`?
GLP1R inv ag: inactive; PTHR1 agonist: inactive; TRHR enhancer: inactive; TRHR ag: inactive; GLP-1R agonist: inactive; GLP1R cytotox: inactive

What do the screens show for `Cc1nc2ccccc2n1C(C)c1nc2ccccc2n1CC(=O)c1ccsc1` (configuration not stated)?
GLP1R inv ag: inactive; PTHR1 agonist: inactive; GLP1R cytotox: inactive

Results for CSc1nc(Cl)c(Cc2ccc(OC(C)C)cc2)c(N2CCOCC2)n1 ?
GLP1R inv ag: 13µM; PTHR1 agonist: inactive; TRHR enhancer: inactive; TRHR ag: inactive; GLP-1R agonist: inactive; GLP1R cytotox: inactive

How did CCCNC(=O)C1(C)CCN(C(=O)c2ccc(OC)cc2OC)C1 (configuration not stated) do in these assays?
GLP1R inv ag: inactive; PTHR1 agonist: inactive; GLP-1R agonist: inactive; GLP1R cytotox: inactive

Results for COc1ccccc1NC(=O)C1(c2ccccc2)CCCC1 ?
GLP1R inv ag: 4µM; PTHR1 agonist: inactive; TRHR enhancer: inactive; TRHR ag: inactive; GLP-1R agonist: inactive; GLP1R cytotox: inactive

What do the screens show for `COC(=O)c1c(C(=O)OC)c2c(-c3ccccc3)cc3cccc1n32`?
GLP1R inv ag: 8.9µM; PTHR1 agonist: inactive; GLP-1R agonist: inactive; GLP1R cytotox: inactive

How did Cc1ccc(S(=O)(=O)NCCCC(=O)O)cc1 do in these assays?
GLP1R inv ag: inactive; PTHR1 agonist: inactive; TRHR enhancer: inactive; TRHR ag: inactive; GLP-1R agonist: inactive; GLP1R cytotox: inactive

What do the screens show for `CCc1ccc(NC(=O)CN2C(=O)C(c3ccc(Cl)cc3)=NC23CCCCC3)cc1`?
GLP1R inv ag: 11.2µM; PTHR1 agonist: inactive; TRHR enhancer: inactive; TRHR ag: inactive; GLP1R cytotox: inactive

Results for Cc1cc(NC2CCCCC2)nc(NCc2ccccc2)n1 ?
GLP1R inv ag: 10µM; PTHR1 agonist: inactive; TRHR enhancer: inactive; TRHR ag: inactive; GLP-1R agonist: inactive; GLP1R cytotox: inconclusive

Bioassay records: PubChem, National Center for Advancing Translational Sciences (NCATS)
